An excerpt weighted towards active compounds, which were near 2.3% of everything screened.
aDG glyco act: alpha-DG glycosylation activation. AID 624168. Pro5-aDG cells, alpha-DG glycosylation AlphaScreen (IIH6); 0% Pro5, 100% B10-LARGE cell signal. actives 0.22% (n = 360,000). activation, % at 10 µM;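 active = activation of at least 8% versus controls, or a plate z-score of at least 8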;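 note: Pro5 are CHO cells carrying HIG-tagged alpha-DG that lacks glycosylation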
m-calpain inh: blocks pig calpain II enzyme activity; purified calpain II, fluorogenic peptide substrate, 30 min; inhibition, % at 16 µM; actives 0.37% (n = 220,000);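 active = inhibition above about 50%, limit read from the data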
FAS-TE inh: blocks the thioesterase domain of human fatty acid synthase | AID 602261 | actives 0.67% (n = 360,000) | recombinant FAS-TE, OMFH fluorogenic substrate, fluorescence endpoint | P49327 | inhibition, % at 15 µM;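 active = compounds whose normalised, plate-corrected inhibition of enzyme fluorescence in the single-dose primary screen is 50% or more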;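 note: 0% = DMSO with enzyme and 100% = substrate without enzyme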
Target sequence (P49327 whole entry, looked up, the tested form may be a part): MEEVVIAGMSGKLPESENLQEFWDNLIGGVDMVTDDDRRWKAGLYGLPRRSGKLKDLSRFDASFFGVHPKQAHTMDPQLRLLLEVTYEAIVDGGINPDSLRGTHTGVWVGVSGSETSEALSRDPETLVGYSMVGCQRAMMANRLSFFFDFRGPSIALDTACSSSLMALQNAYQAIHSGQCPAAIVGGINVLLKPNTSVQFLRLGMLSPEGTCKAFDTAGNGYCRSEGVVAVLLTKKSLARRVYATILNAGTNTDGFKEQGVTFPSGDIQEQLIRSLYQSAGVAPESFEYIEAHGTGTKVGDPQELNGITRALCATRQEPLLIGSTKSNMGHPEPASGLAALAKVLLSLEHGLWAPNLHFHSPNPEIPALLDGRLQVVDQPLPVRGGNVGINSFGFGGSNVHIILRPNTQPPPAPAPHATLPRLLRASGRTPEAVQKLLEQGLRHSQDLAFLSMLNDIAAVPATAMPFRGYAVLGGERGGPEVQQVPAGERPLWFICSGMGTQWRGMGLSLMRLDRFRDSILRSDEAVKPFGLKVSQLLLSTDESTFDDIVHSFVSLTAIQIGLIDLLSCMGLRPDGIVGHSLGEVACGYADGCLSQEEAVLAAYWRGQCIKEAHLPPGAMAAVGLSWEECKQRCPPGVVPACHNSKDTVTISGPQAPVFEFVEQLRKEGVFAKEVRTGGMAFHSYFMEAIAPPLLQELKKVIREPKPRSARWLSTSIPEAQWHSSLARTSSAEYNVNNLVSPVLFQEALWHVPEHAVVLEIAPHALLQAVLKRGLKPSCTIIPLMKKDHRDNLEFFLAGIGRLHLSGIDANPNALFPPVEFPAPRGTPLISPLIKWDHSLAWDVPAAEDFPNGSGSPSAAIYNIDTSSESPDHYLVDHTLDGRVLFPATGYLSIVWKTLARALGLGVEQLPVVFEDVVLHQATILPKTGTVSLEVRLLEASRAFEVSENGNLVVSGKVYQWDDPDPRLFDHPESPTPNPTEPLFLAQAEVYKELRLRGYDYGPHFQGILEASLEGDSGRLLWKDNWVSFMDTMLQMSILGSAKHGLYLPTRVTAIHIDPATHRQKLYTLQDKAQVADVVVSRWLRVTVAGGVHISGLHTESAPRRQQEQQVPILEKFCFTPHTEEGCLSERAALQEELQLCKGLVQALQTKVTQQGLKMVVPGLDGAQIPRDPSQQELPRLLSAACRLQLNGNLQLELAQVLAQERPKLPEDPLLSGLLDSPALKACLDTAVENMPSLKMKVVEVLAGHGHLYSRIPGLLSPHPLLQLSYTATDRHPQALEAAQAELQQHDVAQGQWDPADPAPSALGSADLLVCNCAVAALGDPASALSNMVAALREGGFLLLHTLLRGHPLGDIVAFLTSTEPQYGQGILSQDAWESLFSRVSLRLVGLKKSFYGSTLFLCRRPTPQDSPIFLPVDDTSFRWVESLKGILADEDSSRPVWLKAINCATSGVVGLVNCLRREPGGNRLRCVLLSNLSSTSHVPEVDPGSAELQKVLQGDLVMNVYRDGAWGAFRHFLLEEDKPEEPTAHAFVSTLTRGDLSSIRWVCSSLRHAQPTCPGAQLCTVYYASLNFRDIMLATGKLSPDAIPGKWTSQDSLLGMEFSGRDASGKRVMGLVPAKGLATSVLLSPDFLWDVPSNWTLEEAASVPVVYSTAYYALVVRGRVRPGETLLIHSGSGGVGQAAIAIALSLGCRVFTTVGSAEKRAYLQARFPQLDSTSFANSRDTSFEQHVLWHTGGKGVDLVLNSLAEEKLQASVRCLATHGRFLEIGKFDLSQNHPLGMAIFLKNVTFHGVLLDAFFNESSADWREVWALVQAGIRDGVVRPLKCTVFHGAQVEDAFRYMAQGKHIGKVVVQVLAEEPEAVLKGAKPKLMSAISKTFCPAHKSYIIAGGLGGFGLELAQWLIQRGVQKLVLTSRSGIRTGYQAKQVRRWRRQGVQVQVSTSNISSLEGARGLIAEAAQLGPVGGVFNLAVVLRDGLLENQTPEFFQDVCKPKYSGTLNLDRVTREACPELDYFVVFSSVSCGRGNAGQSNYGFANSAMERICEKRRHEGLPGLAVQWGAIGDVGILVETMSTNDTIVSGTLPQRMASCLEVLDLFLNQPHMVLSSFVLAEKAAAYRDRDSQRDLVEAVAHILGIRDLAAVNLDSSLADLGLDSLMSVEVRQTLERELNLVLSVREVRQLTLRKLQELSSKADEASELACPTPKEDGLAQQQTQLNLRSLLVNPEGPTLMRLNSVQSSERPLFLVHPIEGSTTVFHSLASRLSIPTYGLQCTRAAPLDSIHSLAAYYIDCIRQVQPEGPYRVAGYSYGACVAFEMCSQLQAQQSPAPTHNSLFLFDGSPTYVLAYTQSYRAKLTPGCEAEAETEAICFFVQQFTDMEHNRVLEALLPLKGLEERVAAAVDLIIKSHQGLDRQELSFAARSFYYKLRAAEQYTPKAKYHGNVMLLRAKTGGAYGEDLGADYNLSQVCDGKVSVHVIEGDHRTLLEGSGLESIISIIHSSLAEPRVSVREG
H9c2 protect: myocardial damage modulation in H9c2 cells; actives 0.63% (n = 360,000); protection from H2O2 cell death, % at 20 µM; H9c2 cardiomyocytes, H2O2 injury protection, ATPLite, 2 h;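 active = compounds giving at least 50% protection of heart cells from peroxide-induced death in the single-dose screen, raw or plate-pattern-corrected value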;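 note: 0% = DMSO wells with peroxide and 100% = DMSO wells without peroxide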
H9c2 TAG inh: reduces triacylglycerol accumulation in H9c2 cells. Nile Red lipid (TAG) fluorescence; cells loaded with 200 µM oleic acid. inhibition, % at 12.5 µM. actives 0.66% (n = 230,000). AID 651582;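 active = pattern-corrected inhibition of lipid staining of at least 50% with the nuclear-stain viability signal not falling by more than 50%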;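 note: 0% = DMSO wells and 100% = triacsin C control wells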
beta cell repl: induces beta-cell replication in MIN6 cells | MIN6 cells proliferation, ATPlite luminescence, 48 h; cells starved in 0.2% serum; 100% = growth in 10% serum | proliferation, % at 10 µM | actives 0.29% (n = 330,000);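 active = compounds whose signal lies at least 3.5 SD above the mean of all wells on their plate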;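 note: 0% = DMSO-treated cells in low-serum medium and 100% = 10% serum control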
* marks the source's active call; other numbers are inactive results; x = no result given.

SMILES	aDG glyco act	m-calpain inh	FAS-TE inh	H9c2 protect	H9c2 TAG inh	beta cell repl
CCOc1ccc(NCc2cc3c(C(C)(C)C)nn(-c4ccccc4)c3[nH]c2=O)cc1	-0.1	-40.1	13.6	58.3*	x	-4.0
CCn1cc(/C=C(\NC(=O)c2ccc(OC)cc2)C(=O)NCCCn2ccnc2)c2ccccc21	-0.5	x	-6.2	-0.2	-4.2	x
NC(=O)c1nsc(C(=O)N(c2ccccc2F)C(C(=O)NCc2ccccc2)c2ccc(O)cc2)c1N (centres undefined)	0.6	x	9.2	50.7*	x	-0.2
O=C(O)c1c(Cl)cccc1Cl	-0.1	x	-2.4	-1.0	x	5.4
FC(F)(F)c1cccc(NCc2n[nH]c(=S)n2C2CCCCC2)c1	0.4	56.1*	9.3	-12.5	13.3	-3.6
O=C1[C@H]2[C@@H](c3ccc(F)cc3)N3C(=O)N(c4ccc(Br)cc4)C(=O)[C@@]3(Cc3ccccc3)[C@H]2C(=O)N1C1CCCCC1	1.0	x	91.7*	-10.7	34.9	-8.2
Cc1cccc(C)c1OCc1cc(C(=O)N2CCN(c3ccc(F)cc3)CC2)no1	0.0	x	19.8	-6.7	x	-3.6
c1cncc(-c2nc(NCc3ccc4c(c3)OCO4)c3ccccc3n2)c1	-0.2	26.9	17.1	13.6	-26.9	-5.1
C[C@H](CO)N1C[C@H](C)[C@H](CN(C)C(=O)c2cc(-c3ccccc3)on2)OCc2cnnn2CCCC1=O	0.2	x	-7.5	-2.1	2.7	x
COc1ccc(CNc2nc3c(c(=O)n(Cc4ccc(F)cc4)c(=O)n3C)n2C)cc1	1.9	80.3*	13.1	44.8	x	-3.5
COc1ccc(-c2cnc3c(NC(C)=O)cc(-c4ccccc4OC)cn23)cc1OC	-0.2	x	13.3	19.1	2.2	x
O=C(COC(=O)CCc1nc2ccccc2c(=O)[nH]1)Nc1c(Cl)cccc1C(F)(F)F	-0.3	x	-6.8	52.1*	0.0	2.0
CN1CCC/C1=C/C=C1\SC(=S)NC1=O	0.1	59.7*	-132.8	4.5	x	x
O=C(CN1CCCCC1)Nc1nc(-c2ccc(F)c(F)c2)cs1	-0.1	x	7.9	54.7*	x	-3.3
Nc1ccc(-c2n[nH]c(=O)c3ccccc23)cc1N	-0.2	0.9	-11.6	79.5*	x	1.0
O=C(CNC(=O)c1ccc(F)cc1)N/N=C/c1cc(Br)ccc1OC(=O)/C=C/c1ccco1	0.4	-13.2	17.3	80.5*	29.3	-6.4
CCOC(=O)C1=C(CNCCc2ccc(Cl)cc2)NC(=O)NC1c1ccc2c(c1)OCO2 (centres undefined)	1.0	53.1*	8.3	-10.1	-5.8	-1.7
COC(=O)C1(C(=O)OC)C[C@H](/C=C/c2ccccc2)N(Cc2ccccc2OC)[C@@H]1c1cccc(Br)c1	-0.1	x	x	x	x	x
Cc1cc(C)c2c(N)c(C(=O)Nc3ccccc3F)sc2n1	0.2	x	-0.9	-6.8	0.7	-0.6
CCOc1ccc2nc(-c3ccccc3)[nH]c2c1	-0.2	-451.0	-6.3	-6.5	50.3*	-5.5
CC[C@H](C)C(C(=O)N1CCN(C(=O)OC(C)(C)C)CC1)n1cc(C(Cc2ccc(O)cc2)NC(=O)OC(C)(C)C)nn1 (some centres undefined)	-0.4	-10.1	-6.0	50.6*	0.0	-2.0
COc1ccc(N2CCN(c3oc(COc4ccc(Cl)cc4Cl)nc3C#N)CC2)cc1	0.2	51.2*	9.1	-1.6	x	-4.6
CCOc1c(Cl)cc(CNc2ccc(N3CCCC3)cc2)cc1OC	0.0	2.1	12.8	-19.5	60.1*	x
CN(C(=O)CCc1nc2ccccc2c(=O)[nH]1)C1CCS(=O)(=O)C1 (centres undefined)	-0.2	x	-5.6	75.8*	14.4	-6.3
CC(C)Oc1cccc(C(=O)Nc2nnc([C@H]3C[C@H](O)[C@@H](CO)O3)s2)c1	-0.2	x	-9.5	0.1	-7.4	x
SMILES	aDG glyco act	m-calpain inh	FAS-TE inh	H9c2 protect	H9c2 TAG inh	beta cell repl
O=C(CN1C(=O)c2ccccc2C1=O)N1CCN(C2c3ccccc3-c3ccccc32)CC1	0.0	-20.9	56.5*	2.7	x	-0.7
COc1ccc(-c2oc3ncnc(NCCN4CCOCC4)c3c2-c2ccc(OC)cc2)cc1	0.3	x	19.3	74.9*	-76.9	-6.1
COc1ccc(C(=O)NCC(=O)N/N=C/c2ccco2)cc1OC	-0.1	x	-2.2	0.2	x	2.1
N#Cc1ccc(OCC(=O)N2CCN(C(=O)c3ccco3)CC2)cc1	-0.1	x	-7.1	-2.8	-0.8	-2.7
COc1ccc(CCNC(=O)CN2C(=O)NC3(CCOc4ccccc43)C2=O)cc1 (centres undefined)	0.2	x	-3.1	-0.6	-0.9	3.5
N#CC1=C(N)NC(SCc2ccc(F)cc2)=C(C#N)C12CCCCC2	0.8	65.9*	16.8	-32.2	-9.7	-3.5
CCCCN1C(=O)C(CC(=O)NC(c2ccccc2)c2ccccc2)CC(C(=O)N(C(C)C)C(C)C)=C1C (centres undefined)	0.3	x	5.5	11.9	12.7	x
CCOC(=O)C1=CCN(S(=O)(=O)c2ccc(Cl)cc2)C1c1cccc(C)c1 (centres undefined)	-0.2	x	16.3	-4.4	x	x
O=C(O)C(Cc1ccccc1)N1C(=O)/C(=C/c2cccc3ccccc23)SC1=S (centres undefined)	x	56.3*	x	x	x	x
N#Cc1cccc2c1-c1ccccc1/C2=N/NC(N)=O	-0.2	x	4.4	56.5*	x	1.3
COC(=O)c1c(NC(=O)Cc2ccccc2)sc2c1CCN(C(C)C)C2	-0.1	x	-4.8	4.9	-4.2	1.3
N#Cc1c(N)nc2c(c1-c1ccc3c(c1)OCO3)CCCCCC2	-0.1	-9.4	20.7	-1.9	10.1	-2.2
CN1C(=O)c2ccccc2Cc2c(NCc3ccccc3)ncnc21	-0.4	x	-0.6	-7.3	-3.1	x
COc1cc(/C=N/NC(=O)c2sc3nc(C)cc(C)c3c2N)ccc1O	-0.2	-116.9	-7.4	53.1*	24.5	-2.2
OCC(O)C(O)C(O)c1cnn(-c2ccccc2)n1 (centres undefined)	0.0	x	-6.9	-1.0	5.5	x
COC(=O)[C@]1(Cc2ccccc2)N[C@H](c2ccc(-c3ccc4c(c3)OCO4)cc2)[C@@H]2C(=O)N(C)C(=O)[C@@H]21	0.4	x	85.7*	-0.5	x	-3.9
O=C(CCCSc1nc2sc3c(c2c(=O)[nH]1)CCC3)NCCCO	0.7	-1.2	-8.3	57.9*	x	-1.3
CC(C)Cn1c2c(c(=O)[nH]c1=O)C(NS(=O)(=O)c1ccc(Cl)cc1)(C(F)(F)F)C(=O)N2 (centres undefined)	0.0	-4.3	-5.1	10.1	5.8	2.5
Cc1ccc(CC(=O)N2CCN(C(=O)C3CCCO3)CC2)cc1 (centres undefined)	-0.2	x	-2.3	-5.1	-1.2	-2.3
CC1=C(C(=O)N2CCOCC2)CC(CC(=O)NCc2cccs2)C(=O)N1Cc1ccc(F)cc1 (centres undefined)	-0.4	x	-8.6	-2.5	0.6	x
COc1cc(OC)c2c(-c3ccccc3)cc(=O)oc2c1C(CCN1CCCC1)c1ccc2c(c1)OCO2 (centres undefined)	0.0	-25.8	4.2	4.7	40.1	-7.9

Screens (PubChem)
